# BRCA1 expr act – qHTS Assay to Identify Small Molecule Activators of BRCA1 Expression. MCF7-BRCA1-FFLuc reporter, luminescence, 48 h; response scale: scaled: vehicle 0%, 10 µM genistein 100%. Potency, µM (titrated, usually from 46.1 µM), for inactives: at the top dose activation, usual class: activators. 380,000 compounds, 1.1% hits; also: nearly all actives have a fitted effect of over 80% in size
#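 First, MCF7-BRCA1-FFLuc cells (2000/well) attach for 2 h; next, compounds are pin-added and incubated 48 h at 37 °C; finally, luciferase reagent is added and luminescence read after 15 min.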
# EPAC2 ag – qHTS for Agonist of cAMP-regulated guanine nucleotide exchange factor 4 (EPAC2): primary screen. Rap guanine nucleotide exchange factor 4 (Homo sapiens), Q8WZA2. EPAC2 activation, biochemical qHTS; response scale: 100% = 6.5 mM cAMP response. Potency, µM (doses to about 154 µM), inactives show at the top dose activation, usual class: activators. 360,000 compounds, 0.079% hits; also: nearly all actives have a fitted effect of over 50% in size
#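 EPAC2 (100 nM) mixed with Rap1B loaded with BODIPY-GDP (250 nM) plus 50 uM unlabeled GDP; compounds pinned in, 5 min RT, then read every 5 min for 30 min (ex 480, em 540 nm). Normalized to cAMP control.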
# USP1 inh – Inhibitors of USP1/UAF1: Primary Screen | 390,000 compounds, 0.23% hits | recombinant USP1/UAF1, Ub-Rhodamine cleavage fluorescence | Ubiquitin carboxyl-terminal hydrolase 1 (Homo sapiens), O94782 | Potency, µM (doses to about 57.1 µM), inactives show at the highest dose activity change, negative = inhibition, actives largely listed as inhibitors; also: % is scaled to controls: 0 for no effect and ±100 for the full control effect; nearly all actives have a fitted effect of over 60% in size
#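 USP1/UAF1 complex (1 nM) preincubated 15 min at room temperature with compound, then Ub-Rho substrate (150 nM final) added. Kinetic fluorescence at 480/540 nm over 6 reads at 60 s intervals; 50 mM HEPES pH 7.8, 0.5 mM EDTA, 0.1 mg/ml BSA, 1 mM TCEP, 0.01% Tween-20.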
# EPAC1 ag – qHTS for Agonist of cAMP-regulated guanine nucleotide exchange factor 3 (EPAC1): primary screen | Rap guanine nucleotide exchange factor 3 (Homo sapiens), O95398 | EPAC1 agonist qHTS, biochemical assay; response scale: 100% = response to 6.5 mM cAMP | Potency, µM (top dose mostly 154 µM), for inactives: at the highest dose activation, most hits filed as activators | 360,000 compounds, 0.073% hits; also: nearly all actives have a fitted effect of over 60% in size
# Target sequence (O95398 whole entry, looked up): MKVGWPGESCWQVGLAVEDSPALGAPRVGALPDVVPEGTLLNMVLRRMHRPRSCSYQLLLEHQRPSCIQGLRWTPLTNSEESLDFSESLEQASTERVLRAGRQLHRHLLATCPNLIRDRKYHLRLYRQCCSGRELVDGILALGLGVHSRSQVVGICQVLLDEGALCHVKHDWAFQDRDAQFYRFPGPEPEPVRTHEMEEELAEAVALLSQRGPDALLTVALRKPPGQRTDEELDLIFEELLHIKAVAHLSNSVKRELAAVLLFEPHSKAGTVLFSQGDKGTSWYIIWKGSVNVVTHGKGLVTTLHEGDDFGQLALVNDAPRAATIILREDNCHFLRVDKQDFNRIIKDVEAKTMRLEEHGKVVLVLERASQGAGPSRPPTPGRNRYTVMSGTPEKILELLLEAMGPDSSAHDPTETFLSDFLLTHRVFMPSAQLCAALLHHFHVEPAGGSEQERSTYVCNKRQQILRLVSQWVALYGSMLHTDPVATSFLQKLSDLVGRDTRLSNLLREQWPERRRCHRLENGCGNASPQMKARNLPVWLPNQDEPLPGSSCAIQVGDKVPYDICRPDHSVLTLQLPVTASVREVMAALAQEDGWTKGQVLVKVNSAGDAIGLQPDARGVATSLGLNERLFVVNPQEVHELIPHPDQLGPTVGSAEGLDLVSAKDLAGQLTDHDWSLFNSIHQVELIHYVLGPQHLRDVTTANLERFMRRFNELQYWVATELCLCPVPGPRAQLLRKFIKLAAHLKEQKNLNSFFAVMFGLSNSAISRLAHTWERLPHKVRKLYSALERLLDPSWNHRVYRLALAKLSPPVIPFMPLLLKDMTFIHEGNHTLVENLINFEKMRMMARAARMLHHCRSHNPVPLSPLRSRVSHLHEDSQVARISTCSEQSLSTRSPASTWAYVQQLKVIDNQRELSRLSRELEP
#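 Normalized to 6.5 mM cAMP, activity reflects EPAC1-catalysed release of BODIPY-GDP from Rap1B, followed kinetically over 30 min at 480 nm excitation, 540 nm emission. Reaction contained 100 nM EPAC1, 250 nM Rap1B-BODIPY-GDP, 50 uM GDP.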
# EPAC2 antag – qHTS for Antagonist of cAMP-regulated guanine nucleotide exchange factor 2 (EPAC2): primary screen; Rap guanine nucleotide exchange factor 4 (Homo sapiens), Q8WZA2; Potency, µM (series often up to 114 µM), for inactives: top-dose activity, negative = inhibition, hits mostly inhibitors; AID 720708, 2013; EPAC2 GEF exchange of Rap1B-BODIPY-GDP, fluorescence; 360,000 compounds, 0.18% hits; also: % is scaled to controls: 0 for no effect and ±100 for the full control effect; nearly all actives have a fitted effect of over 45% in size
# EPAC1 antag – qHTS for Antagonist of cAMP-regulated guanine nucleotide exchange factor 3 (EPAC1): primary screen. Rap guanine nucleotide exchange factor 3 (Homo sapiens), O95398. EPAC1 GEF assay, Rap1b-BODIPY-GDP exchange fluorescence. 360,000 compounds, 0.14% hits. AID 720709, 2013. Potency, µM (highest dose often 115 µM), for inactives: top-dose activity change, negative = inhibition, actives largely listed as inhibitors;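 also: plate controls were vehicle for no effect and positive control for full effect; nearly all actives have a fitted effect of over 50% in size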
# * hit, by the source's call; ? = inconclusive; . = not tested or not shown; [ ] = another dose, or the depositor's remark. This is a sample that favours compounds with a hit; in the whole collection about 1.4% have one here. Calls follow the shape of the dose curve; as a rule, active = well fitted curve in the direction sought with a large enough effect; inconclusive = small, poorly fitted or top-dose-only effect, or another doubt; inactive = no such curve, though single readings can be large; an effect the other way counts as inactive or inconclusive. Potency is read from the fitted curve at half-maximal effect.
SMILES,BRCA1 expr act,EPAC2 ag,USP1 inh,EPAC1 ag,EPAC2 antag,EPAC1 antag
CCCn1c(SCC(O)c2ccccc2)nc2ccccc21 (stereo not given),.,.,-7%,.,.,.
O=C(COC(=O)c1ccccc1F)NC1CCCC1,-11%,5%,-13%,-2%,-12%,-12%
O=C(NCc1ccco1)c1ccc2c(c1)N(Cc1ccccc1F)C(=O)c1ccccc1S2(=O)=O,.,.,-26%,.,.,.
O=C(CSc1nc2ccccc2[nH]1)Nc1ccc2c(c1)OCCO2,10µM*,6%,-7%,3%,-5%,1%
O=C1C=C(c2ccc(Oc3ccccc3)cc2)C[C@@H](c2ccc3c(c2)OCO3)C1,2%,16%,-27%,-10%,11%,0%
O=C1c2ccccc2NC(c2cccc(O)c2)N1c1ccccc1 (stereo not given),8%,14%,-4%,-2%,3%,-12%
Cc1cc(C)c(NC(=O)c2sc3nc(C)cc(C)c3c2N)c(C)c1,-38%,.,-17%,.,.,.
CC(C)n1[nH]c2ccccc2c1=O,11%,9%,.,-9%,9%,-3%
Cc1ccc(F)c(NC(=O)/C(C#N)=C(\O)c2ccc(C(C)(C)C)cc2)c1,8%,-35%,22µM*,-11%,-23%[57.1 µM],56µM*
CC1(C)CC[C@]2(C(=O)O[C@@H]3O[C@H](CO)[C@@H](O)[C@H](O)[C@H]3O)CC[C@]3(C)C(=CCC4[C@@]5(C)CC[C@H](O[C@@H]6O[C@H](C(=O)O)[C@@H](O[C@H]7OC[C@@H](O)[C@@H](O)[C@@H]7O)[C@H](O)[C@H]6O)C(C)(C)C5CC[C@]43C)[C@@H]2C1 (stereo not given in full),18%,1%,-27%,-15%,10%,-9%
CCCCN=C1NN=C(c2ccc(C)c(C)c2)CS1,?,14%,-9%,8%,-5%,-9%
Clc1ccc(-c2noc(COc3ccccc3)n2)cc1,?,12%,-7%,8%,-3%[57.1 µM],-9%
Cn1cc(Cl)c(C(=O)N/N=C/c2ccc3c4c(cccc24)CC3)n1,1.3µM*,-3%,-19%,-3%,-4%,-5%
CCCCCn1nc(-c2ccccc2)c2nc3ccccc3nc21,-7%,100µM*,?,2%,236%,15%
O=C(Nc1ccc(Br)cc1)c1ccco1,?,12%,-8%,9%,-15%,-7%
COc1ccccc1N(CC(=O)Nc1cc(C)on1)S(=O)(=O)c1ccc(Cl)cc1,-38%,4µM*,-18%,-2%,-12%,-4%
COc1ccc(C(=O)c2oc3ccc(OC)cc3c2N)cc1,5µM*,-9%,-19%,-11%,-21%,?
O=C(NCC1(N2CCCCC2)CCCCC1)c1cccc(S(=O)(=O)Nc2ccc(F)cc2)c1,-13%,2%,-10%,2%,-9%,19%
O=C(c1ccc(F)cc1F)N1CCC(c2nc(-c3ccc(S(=O)(=O)N4CCCC4)cc3)no2)CC1,.,.,-26%,.,.,.
COc1ccccc1/C=C/C=C1\Oc2c(ccc(O)c2CN2CCN(CCO)CC2)C1=O,-3%,?,32µM*,100µM*,47%,118%
COC(=O)c1sc(-c2cccs2)cc1N,13µM*,3%,-26%,-5%,-9%,-2%
CCNc1ccc(Br)cc(C(=O)/C=C/c2ccccc2Cl)c1=O,-87%,2%,28µM*,5%,15%,-24%
COc1ccc(NC2CCCN(C(=O)c3ccccc3C(F)(F)F)C2)cc1 (stereo not given),-15%,-1%,-17%,-4%,8%,7%
Cc1cccc2c1ncc1c(=O)n(-c3ccccc3)[nH]c12,?,8%,-20%,-10%,1%,-6%
Cc1c(Br)c(O)c(Br)c(O)c1/C=N/n1c(-c2ccccc2)n[nH]c1=S,-5%,9%,-10%,4%,-13%,56µM*
SMILES,BRCA1 expr act,EPAC2 ag,USP1 inh,EPAC1 ag,EPAC2 antag,EPAC1 antag
COc1cc(/C=C/c2ccc3cccc(O)c3n2)ccc1O,11µM*,23%,?,27%,7%,-19%
C/C(=N\NC(=O)c1ccco1)c1ccc(-c2ccccc2)cc1,8.9µM*,-1%,?,-3%,8%,27%
Cc1cccc(/C(N)=N/OC(=O)C23CC4CC(CC(C4)C2)C3)c1,10µM*,0%,-12%,0%,-3%,-15%
COc1cccc(NC(=O)Nc2ccc3nc(C)c(C)nc3c2)c1,?,1%,-22%,-3%,2%,-19%
Cc1c(N)ccc(-n2nc3ccccc3n2)c1C,11µM*,11%,-7%,4%,-14%,-5%
C[C@@]12C(=O)Nc3ccc(F)cc3C(=O)N1[C@H]1c3cc(Br)ccc3OC[C@@H]1[C@@H]2c1ccccc1,-54%,7%,-17%,1%,-5%,?
COc1ccc(C(=O)Nc2ccc3oc(-c4ccc5ccccc5c4)nc3c2)cc1Br,.,.,-1%,.,.,.
COc1cc(S(=O)(=O)O)c(C)cc1N=Nc1c(O)ccc2cc(S(=O)(=O)O)ccc12,0%,.,.,.,.,.
Cc1cccc(NC(=S)NC(=O)c2ccco2)c1C,92%,1%,-15%,-11%,-9%,0%
O=C(NCCc1ccc(Cl)cc1)c1ccc(Br)s1,3.5µM*,0%,-19%,-9%,1%,-5%
O=[N+]([O-])c1cc(Cl)ccc1-c1nc(-c2ccccc2)no1,2.8µM*,17%,-24%,-1%,1%,-7%
Oc1ccc(N=Nc2ccccc2)cc1,8.9µM*,0%,-15%,2%,-1%,-6%

# Screening data deposited in PubChem by National Center for Advancing Translational Sciences (NCATS).
